# Reference: PubChem BioAssay (NCI)
# “And” between values parts separate entries of the source, which are not always exact repeats. Equal entries are not always repeated. This is part of a sample that, as a whole, favours compounds with a hit. Of some 83,000 tested, about 20% had one in any assay.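 Single-concentration screen, 48 h exposure, 96-well plates. Endpoint: percent growth. Below 10 = active.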 The source made the active and inactive calls.
# Columns and labels:
# Experiment in all cases: NCI-60 one-dose screen, 48 h (100 = growth as untreated, 0 = no growth, -100 = all killed)
# OVCAR-5 ovarian = settings: 10 µM unless noted
# OVCAR-4 ovarian = settings: 10 µM unless noted
# SK-OV-3 ovarian = settings: 10 µM unless noted
# IGROV1 ovarian = settings: 10 µM unless noted
# HS 578T breast = settings: 10 µM unless noted
# NCI/ADR-RES ovarian = settings: 10 µM unless noted
# T-47D breast = settings: 10 µM unless noted
# BT-549 breast = settings: 10 µM unless noted
# MDA-MB-435 melanoma = settings: 10 µM unless noted
# SW-620 colon = settings: 10 µM unless noted
# MCF7 breast = settings: 10 µM
# HCT-116 colon = settings: 10 µM unless noted
# HCC-2998 colon = settings: 10 µM unless noted
# KM12 colon = settings: 10 µM unless noted
# OVCAR-8 ovarian = settings: 10 µM
SMILES,growth (OVCAR-5 ovarian),growth (OVCAR-4 ovarian),growth (SK-OV-3 ovarian),growth (IGROV1 ovarian),growth (HS 578T breast),growth (NCI/ADR-RES ovarian),growth (T-47D breast),growth (BT-549 breast),growth (MDA-MB-435 melanoma),growth (SW-620 colon),growth (MCF7 breast),growth (HCT-116 colon),growth (HCC-2998 colon),growth (KM12 colon),growth (OVCAR-8 ovarian)
CC[C@@]1(O)C(=O)OCc2c1cc1n(c2=O)Cc2cc3ccccc3nc2-1,-1.11% (active),-36.2% (active),7.05% (active),-62.2% (active),22.6% (inactive),-2.49% (active),-7.95% (active),-39.9% (active),-81.5% (active),-1.68% (active),2.07% (active),-12.5% (active),-73.8% (active),-42.1% (active),
CO[C@H](/C(C)=C/C=C/C(C)=C/c1coc(C)n1)[C@H](C)[C@H]1C[C@@H](O)[C@@]2(C)O[C@H]2/C=C/[C@@H](C)[C@@H]2C[C@@H](CC(=O)O2)C[C@H]2O[C@@H]2C(=O)O1,34.2% (inactive),-6.77% (active),32.3% (inactive),-35.5% (active),-2.81% (active),19% (inactive),64% (inactive),8.66% (active),-59.2% (active),21.5% (inactive),14.7% (inactive),4.48% (active),-25.4% (active),-17.9% (active),
COC1CC(CC2CCC(C)C(C(C)C(=O)O)O2)OC2(OC(C)(C3CCC(C)(C4OC(C5OC(O)(CO)C(C)CC5C)CC4C)O3)CC2C)C1C (configuration not stated),14% (inactive),,44% (inactive),,14.3% (inactive),36.7% (inactive),15.9% (inactive),-52.6% (active),-91.7% (active),6.56% (active),8.04% (active),3.98% (active),-10% (active),-33.4% (active),
COc1ccccc1/C=C(/C)[N+](=O)[O-],104% (inactive) and 91.1% (inactive),105% (inactive) and 102% (inactive),115% (inactive) and 81.6% (inactive),71.5% (inactive) and 95.9% (inactive),97.2% (inactive) and 118% (inactive),95.1% (inactive) and 104% (inactive),35.7% (inactive) and 86.6% (inactive),83.6% (inactive) and 101% (inactive),79.2% (inactive) and 105% (inactive),49.8% (inactive) and 106% (inactive),7.37% (active) and 105% (inactive),44% (inactive) and 98.6% (inactive),103% (inactive) and 99% (inactive),70% (inactive) and 99.8% (inactive),85.6% (inactive) and 103% (inactive)
COC1=C(C)C(=O)C2=C(C1=O)C(CO)N1C(C#N)C3CC4C(C1C2N1CCOC41)N3C (configuration not stated),11.1% (inactive),,42.4% (inactive),,-55.2% (active),-21.4% (active),-16.8% (active),-64.3% (active),-64.2% (active),-28% (active),-0.551% (active),-33.7% (active),-87.3% (active),-60.8% (active),
C[C@]12CC[C@H](O)CC1=CC[C@@H]1[C@@H]2CC[C@]2(C)C(=O)CC[C@@H]12,92.3% (inactive),95.3% (inactive),116% (inactive),80.5% (inactive),130% (inactive),99.1% (inactive),96.4% (inactive),98.3% (inactive),90.3% (inactive),110% (inactive),130% (inactive),91.6% (inactive),90.7% (inactive),97.1% (inactive),
CCCCCCCCCCCC1CCCC(C)N1 (configuration not stated),88.8% (inactive),85.5% (inactive),121% (inactive),-40.3% (active),64.5% (inactive),82.7% (inactive),102% (inactive),,71.8% (inactive),49.4% (inactive),44.1% (inactive),65% (inactive),-72.4% (active),44% (inactive),67.3% (inactive)
O=C1c2ccccc2C(=O)C(Cl)C1Cl (configuration not stated),112% (inactive),-89% (active),99.5% (inactive),78.4% (inactive),,86.5% (inactive),-38% (active),78.5% (inactive),95.9% (inactive),,-62.2% (active),-95.7% (active),111% (inactive),56.8% (inactive),91.9% (inactive)
CC[n+]1c(-c2ccccc2)c2cc(N)ccc2c2ccc(N)cc21,49.4% (inactive),11.6% (inactive),47.3% (inactive),9.12% (active),3.75% (active),87.6% (inactive),11.2% (inactive),-35.7% (active),-36% (active),17.9% (inactive),,13.8% (inactive),6.95% (active),7.69% (active),18.6% (inactive)
